# High-throughput results as filed in PubChem.
# AMA1 RON2 block – AMA1-RON2 (P. falciparum) interaction inhibition; AlphaScreen AMA1-biotinylated RON2 peptide binding; Potency, µM (series often up to 58.2 µM), most hits filed as inhibitors; 360,000 tested, 0.2% active; AID 720542; further: nearly all actives have a fitted effect of over 45% in size
#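 AMA1 (3D7) with his tag at 25 nM final met compounds first, then biotinylated RON2 peptide at 25 nM; detection used donor plus acceptor beads, 10 µg/mL apiece, read by AlphaScreen after 30 min at room temperature.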
# HCV inhibitor – blocks hepatitis C virus; Huh7.5.1 HCVcc-Cre infection, luciferase reporter, 44 h; Potency, µM (doses to about 41.8 µM), actives largely listed as inhibitors; 340,000 tested, 3.4% active; AID 651820
#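 Infectious HCVcc-Cre (~0.5 moi) was added to cells just after compound, with cells seeded 4 h earlier at 1,000 per well. Luciferase activity after 44 h culture reported infection; substrate was incubated 15 min at room temperature before reading.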
# Pf growth 48h – inhibits P. falciparum growth in the first generation, 48 h; P. falciparum luciferase growth in erythrocytes, 48 h; Potency, µM (top dose mostly 28.7 µM), actives largely listed as inhibitors; 310,000 tested, 5.9% active; AID 504832
#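 Cell-based growth assay: transgenic P. falciparum expressing firefly luciferase, cultured in red cells within RPMI 1640 containing 0.5% w/v Albumax, 24 mM bicarbonate and gentamycin. A drop in luciferase activity indicates inhibition.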
# Pf growth 96h – P. falciparum growth inhibition at 96 hours | P. falciparum luciferase reporter growth, 96 h | Potency, µM (highest dose often 28.7 µM), most hits filed as inhibitors | 320,000 tested, 6.9% active
#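 P. falciparum expressing integrated firefly luciferase grown in erythrocytes (2% hematocrit, 0.05% parasitemia final) with compounds for 96 hours at 37 C, 5% CO2. Growth inhibition read as loss of luminescence after adding luciferase detection reagent.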
# Hits are given with their value; – = inactive; ? = inconclusive; · = not tested or not shown; [ ] = another dose, or the depositor's remark. The list is not random: actives were taken first. Their share in the collection is about 11%. The call rests on the fitted dose curve; in most records, active means well fitted curve in the direction sought with a large enough effect; inconclusive means small, poorly fitted or top-dose-only effect, or another doubt; inactive means no such curve, though single readings can be large; an effect the other way counts as inactive or inconclusive.
SMILES,AMA1 RON2 block,HCV inhibitor,Pf growth 48h,Pf growth 96h
O=S(=O)(Cc1ccccc1)NCCc1cccc(Cl)c1,–,–,–,3.3µM
COc1ccc(Nc2nc3ccc(C)cc3n3cnnc23)cc1Cl,·,·,?,–
CSc1nc2ccc(S(=O)(=O)N(C)C)cc2s1,–,–,·,11.7µM
Cc1csc(NC(=O)C2CCCN(S(=O)(=O)c3cccnc3)C2)n1 (centres undefined),–,–,·,–
O=c1c2ccccc2sc2nc(CCl)nn12,–,?,·,·
COc1nc(Nc2cccc(F)c2)nc(OC)n1,–,–,–,–
Cc1ccc(/C=C2\SC(N3CCN(C(c4ccccc4)c4ccccc4)CC3)=NC2=O)o1,?,?,5.86µM,1.65µM
Cc1ccc2nc(-c3ccccc3)cc(C(=O)N3CCN(c4ccccc4O)CC3)c2c1,–,–,10µM,?
COc1ccc(CCNc2nc(N3CCCCC3)nc(N3CCCCC3)n2)cc1OC,–,22.4µM,13.1µM,–
COC(=O)c1ccccc1NC(=S)N(Cc1ccc2c(c1)OCO2)Cc1cc2cc(C)ccc2[nH]c1=O,–,?,?,–
Cc1ccc(S(=O)(=O)N2CCC(=O)N(CCOCc3cccc(Cl)c3)CC2)cc1,–,–[8.37 µM],–,?
COc1ccc(C2C3=C(CC(C)(C)CC3=O)N(C)C3=C2C(=O)CC(C)(C)C3)cc1OC,–,–,–,13µM
CCCCN(C(=O)CSCc1c(C)noc1C)c1c(N)n(CCCC)c(=O)[nH]c1=O,–,–,?,–
CSc1nc(N(C)NC(=O)c2ccc(Cl)cc2)c2ccccc2n1,–,?,3.3µM,3.7µM
CCOc1ccc(C)cc1S(=O)(=O)n1nc(C)cc1C,–,–,–,–[5.75 µM]
O=C(CNCCC1=CCCCC1)Nc1ccc(N2CCCCCC2)cc1,35µM,?,?,–
Cn1c(=O)c2c(nc(/C=C/c3cccc(Cl)c3)n2C)n(C)c1=O,–,–,·,·
O=C(Nc1ccccc1Cl)c1cc(C2CCCCN2C(=O)c2cccs2)on1 (centres undefined),–,·,·,·
COc1ccc(CNC(=O)c2cc(C3CC3)nc3c2cnn3C(C)C)cc1,–,2.2µM,13µM,15µM
CC(C)C(Nc1ncnc2c1oc1ccccc12)C(=O)O (centres undefined),–,–,–,4.7µM
Cc1ccc2nc(Cc3ccc(N)cc3)[nH]c2c1,?,–,–,–
CCNC(=O)C1CCCN(C(=O)c2cnc3ccccc3n2)CC1 (centres undefined),–,·,·,·
CC(=O)Nc1ccc(C(=O)Nc2cccc(S(=O)(=O)N(C)c3ccccc3)c2)cc1,–,?,9.3µM,?
O=C(Nc1ccncc1NC(=O)c1cccc([N+](=O)[O-])c1)c1cccc([N+](=O)[O-])c1,–,?,?,2.3µM
CCCCNC(=O)c1cccc2c(=O)c(C)c(-c3ccccc3)oc12,–[2.32 µM],?,–,?
SMILES,AMA1 RON2 block,HCV inhibitor,Pf growth 48h,Pf growth 96h
CCCC(C)CO (centres undefined),–,–,–,–
CC1CCC(NC(=O)CN2C(=O)C3CCCN3c3ncc(Cl)cc32)CC1 (centres undefined),·,?,3.7µM,·
Cc1ccc(C)c(-c2cc(C(=O)Nc3sc(C)c(C)c3C(N)=O)c3ccccc3n2)c1,–,11µM,?,10µM
O=C1c2ccccc2C(=O)c2c1cccc2N1CCOCC1,?,22.4µM,–,–
COc1cc(CNCCc2c[nH]c3ccccc23)cc(Cl)c1OCC(N)=O,–,?,?,–
O=C(Nc1ncccc1Cl)C(Sc1ccccc1)c1ccccc1 (centres undefined),–,–,?,?
CCC(=O)NCCCc1nc(-c2ccccc2)no1,–,–,·,·
O=C(NCC(c1ccco1)N1CCCCC1)c1ccc(COc2ccccc2)cc1 (centres undefined),–,12.6µM,?,2.94µM
S=c1[nH]nc(C2CC2c2ccc(Cl)cc2)n1-c1ccc(Cl)cc1 (centres undefined),–,–,–,–
Cc1noc(C)c1COc1cccc(C(=O)OCCOc2ccc(F)cc2)c1,–,–,?,13µM
Cc1ccc(N(Cc2ccccc2)C(=O)c2cc(S(=O)(=O)N3CCOCC3)ccc2F)cc1,–,–,11.7µM,?
CC(C)(C)C(=O)NC(=S)NCc1ccccc1,–,–,–,9.28µM
C=CCn1c(Cc2c[nH]c3ccccc23)n[nH]c1=S,–,–,13µM,–
Cc1ccc(Cl)cc1N1CCN(Cc2nnnn2Cc2ccco2)CC1,–,–,–,8.3µM
CCc1ccc(NC(=O)c2noc3c2CCCCC3)cc1,–,–,–,3.7µM
CCc1cc(=O)oc2c(C)c(OC(C)C(=O)N3CCC[C@@H]3C(=O)O)ccc12 (some centres undefined),–,–,–,–
Cc1cc(C)n2nc(C)c(-c3ccccc3)c2n1,–,–,·,·
CCCOc1ccc(N2C(=O)CC(SCCN)C2=O)cc1 (centres undefined),3.5µM,–,–,?
CSC1=NCCN1S(=O)(=O)c1ccc(F)cc1,–,–,–,–
Cc1ccc(C2=C(CC(=O)O)C(=O)CC2)cc1,–,–,–,4.7µM
Cc1cc(C)cc(NC(=O)c2cccn2-c2ncc(C(F)(F)F)cc2Cl)c1,–,–,?,13.1µM
CCCCOC(=O)c1ccc(NC(=O)C(=O)NCc2ccco2)cc1,–,–,–,–[5.75 µM]
O=C(NCCc1ccc(F)cc1)C1CCCO1 (centres undefined),–,–,–,?
CCOC(=O)c1c(NC(=O)COC(=O)c2ccccc2NC)sc(C(=O)N(C)C)c1C,–,13µM,?,5.2µM
O=C(COc1ccc2ccc(=O)oc2c1)N1CCN(C(=O)C2COc3ccccc3O2)CC1 (centres undefined),–,?,?,?
SMILES,AMA1 RON2 block,HCV inhibitor,Pf growth 48h,Pf growth 96h
COc1ccc(N2CCN(c3nc(NC(C)(C)C)nc(N4CCCCC4)n3)CC2)cc1,?,?,1.9µM,·
COc1ccc(CN(C(=O)CN2C(=O)NC3(CCC(C)CC3)C2=O)C(C)Cc2cccs2)cc1 (centres undefined),–,?,9.3µM,12µM
CCOc1ccc(C2=Nn3c(nnc3-c3ccc(OC)cc3)SC2)cc1,–,?,15µM,?
CCOn1c(-n2nc(C)cc2C)nc2ccccc2c1=O,–,–,–,·
O=C(Nc1ccc([N+](=O)[O-])cc1)N1CCCCCC1,–,–,–,?
CN(c1ccccc1)S(=O)(=O)c1cccc(NC(=O)c2ccncc2)c1,–,10µM,–,?
CCc1n[nH]c(=S)n1/N=C/c1ccc(N(CC)CC)cc1,–,–,?,?
CCOC(=O)c1c(NC(=O)OC)sc(C(=O)N(CC)CC)c1C,–,?,5.9µM,?
Cc1cc(Br)ccc1OCC(=O)NNC(=O)c1cnccn1,–,–,?,12µM
